Results from PubChem BioAssay (EPA / NIEHS).
Records with an inconclusive call do not appear. Activity calls are given as the source filed them. Rule for the calls, unless noted: active = hit-call score of the fitted dose curve at least 0.9, where 1 is the maximum; inactive = score below 0.9.

Experiments:
[1] = target: Estrogen-related receptor gamma (Homo sapiens) (UniProt P62508); test: ATG_ERRg_TRANS: Attagene TRANS-FACTORIAL HepG2 Assay for human Estrogen-Related Receptor gamma (ERRg) (AID 2282977; active = hit-call score of the fitted dose curve at least 0.9, where 1 is the maximum;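 note: hits increase reporter signal over DMSO so potencies reflect activators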); details: HepG2 Attagene TRANS reporter, ERRg transactivation
Procedure, shortened: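 Exogenous NR-Gal4 chimera activity measured as reporter transcript induction after 24 h in transiently transfected HepG2 cells. RNA reverse-transcribed, PCR-amplified, 6-FAM-labelled and resolved by capillary electrophoresis; increase over DMSO baseline.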

[2] = target: Glucocorticoid receptor (Homo sapiens) (UniProt P04150); test: ATG_GR_TRANS: Attagene TRANS-FACTORIAL HepG2 Assay for human Glucocorticoid Receptor (GR) (AID 2282978; active = hit-call score of the fitted dose curve at least 0.9, where 1 is the maximum;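 note: activators score as hits since higher reporter transcript over DMSO is fitted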); details: HepG2 Attagene TRANS GR reporter, mRNA transcription
Procedure, shortened: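 Exogenous NR-GAL4 fusion activity was assessed through induced GAL4-UAS reporter transcripts in transfected human HepG2 cells, quantified after 24 h by RT-PCR and fluorescent capillary electrophoresis with DMSO as baseline.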

[3] = target: Oxysterols receptor LXR-alpha (Homo sapiens) (UniProt Q13133); test: ATG_LXRa_TRANS: Attagene TRANS-FACTORIAL HepG2 Assay for human Liver X Receptor alpha (LXRa) (AID 2282980; active = hit-call score of the fitted dose curve at least 0.9, where 1 is the maximum); details: HepG2 Attagene TRANS reporter, LXRa transactivation
Procedure, shortened: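 Read-out: reporter transcript levels by RT-PCR plus capillary electrophoresis, fluorescence intensity. Transiently transfected HepG2, exogenous NR-GAL4 chimera, GAL4-UAS reporters; 24 h compound exposure. Activity = increase over DMSO negative control.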

[4] = target: Oxysterols receptor LXR-beta (Homo sapiens) (UniProt P55055); test: ATG_LXRb_TRANS: Attagene TRANS-FACTORIAL HepG2 Assay for human Liver X Receptor beta (LXRb) (AID 2282981; active = hit-call score of the fitted dose curve at least 0.9, where 1 is the maximum); details: HepG2 Attagene TRANS GAL4-LXRb reporter, mRNA
Procedure, shortened: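 Measures induction of a Gal4-driven reporter transcript in HepG2 cells expressing an exogenous LXRb-Gal4 fusion. Cells are exposed to compound for 24 h before RNA isolation and RT-PCR with capillary electrophoresis detection.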

[5] = ATG_M_06_TRANS: Attagene TRANS-FACTORIAL HepG2 Assay for M06 Transcription Factor (Internal Marker) (AID 2282983; active = hit-call score of the fitted dose curve at least 0.9, where 1 is the maximum); details: HepG2 Attagene TRANS M06 internal marker reporter
Procedure, shortened: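 Read-out: fluorescent reporter cDNA fragments resolved by capillary electrophoresis after RT-PCR and HpaI cut. Source cells were HepG2 carrying transfected multi-reporter GAL4 constructs, dosed 24 h. Increase over DMSO control analysed.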

[6] = target: Nuclear receptor subfamily 4 group A member 2 (Homo sapiens) (UniProt P43354); test: ATG_NURR1_TRANS: Attagene TRANS-FACTORIAL HepG2 Assay for human Nuclear Receptor Related Protein 1 (NURR1) (AID 2282985; active = hit-call score of the fitted dose curve at least 0.9, where 1 is the maximum); details: HepG2 Attagene TRANS reporter, mRNA readout
Procedure, shortened: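 Chimeric NR-Gal4 fusion activity measured in HepG2 after 24 h treatment. Reporter transcripts detected by RT-PCR and capillary electrophoresis fluorescence; positive-direction curve fitting against DMSO.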

[7] = target: Transcriptional activator Myb (Homo sapiens) (UniProt P10242); test: ATG_Myb_CIS: Attagene CIS-FACTORIAL HepG2 Assay for human Myeloblastosis (Myb) Proto-Oncogene Transcription Factor (AID 2282986); details: HepG2 Attagene CIS-FACTORIAL Myb reporter transcription; actives raise or lower the signal
Procedure, shortened: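 In this HepG2 transient-transfection format, cis-regulated reporter mRNA is quantified 24 h post-dosing by RT-PCR with capillary electrophoresis, fitted bidirectionally to DMSO baseline.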

[8] = target: Nuclear respiratory factor 1 (Homo sapiens) (UniProt Q16656); test: ATG_NRF1_CIS: Attagene CIS-FACTORIAL HepG2 Assay for human Nuclear Respiratory Factor 1 (NRF1) Orphan Gene (AID 2282987); details: HepG2 NRF1 cis-element reporter, Attagene multiplex; actives raise or lower the signal
Procedure, shortened: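 Using DMSO as baseline, gain- or loss-of-signal was fitted for reporter mRNA levels in HepG2 cells transiently transfected with cis-regulated reporter units. Samples were taken 24 h after dosing and read by RT-PCR with capillary electrophoresis.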

[9] = ATG_NFI_CIS: Attagene CIS-FACTORIAL HepG2 Assay for human Nuclear Factor I (NFI) (AID 2282989); details: HepG2 cis-regulatory reporter, NFI response element transcription; actives raise or lower the signal
Procedure, shortened: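 Reporter transcription driven by endogenous transcription factors in HepG2 cells; 24 h treatment. Quantitation by labelled RT-PCR fragments on capillary electrophoresis, gain- or loss-of-signal relative to DMSO.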

[10] = target: Myc proto-oncogene protein (Homo sapiens) (UniProt P01106); test: ATG_Myc_CIS: Attagene CIS-FACTORIAL HepG2 Assay for human Myelocytomatosis (Myc) Proto-Oncogene Transcription Factor (AID 2282990); details: HepG2, Attagene cis-reporter transcription factor activity; actives raise or lower the signal
Procedure, shortened: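 Multiplexed cis-reporter transcription in HepG2 cells after 24 h chemical treatment. Reporter mRNA measured by RT-PCR and capillary electrophoresis fluorescence; activity fitted bidirectionally against DMSO control.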

[11] = ATG_NF_kB_CIS: Attagene CIS-FACTORIAL HepG2 Assay for human Nuclear Factor Kappa B (NF-kB) (AID 2282991); details: HepG2 Attagene cis-factorial NF-kB reporter mRNA; actives raise or lower the signal
Procedure, shortened: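 Endpoint from a 52-component multiplexed HepG2 reporter panel: cis-regulated transcription units transiently transfected, 24 h dosing, reporter mRNA quantified by RT-PCR and capillary electrophoresis, scored as increase or decrease against DMSO.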

[12] = ATG_NRF2_ARE_CIS: Attagene CIS-FACTORIAL HepG2 Assay for human Nuclear Factor Erythroid 2 Related Factor 2 (NFR2) response to Antioxidant Response Elements (ARE) (AID 2282992); details: HepG2 Attagene ARE/NRF2 reporter, transcription factor activity; actives raise or lower the signal
Procedure, shortened: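 Readout: reporter mRNA quantified by RT-PCR plus FAM-labelled primer extension, HpaI digestion and capillary electrophoresis, 24 h after dosing transfected HepG2 cells. Gain or loss of signal is fitted bidirectionally against DMSO baseline.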

[13] = ATG_Oct_MLP_CIS: Attagene CIS-FACTORIAL HepG2 Assay for human Octamer-Binding Transcription Factor (Oct) (AID 2282993); details: HepG2 Attagene cis-factorial Oct reporter, mRNA; actives raise or lower the signal
Procedure, shortened: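 Transfected HepG2 cells, 24 h treatment. Reporter mRNA quantified by RT-PCR–capillary electrophoresis; bidirectional fitting against DMSO.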

[14] = target: Cellular tumor antigen p53 (Homo sapiens) (UniProt P04637); test: ATG_p53_CIS: Attagene CIS-FACTORIAL HepG2 Assay for human p53 Transcription Factor (AID 2282994); details: HepG2 p53 cis-element reporter, Attagene mRNA; actives raise or lower the signal
Procedure, shortened: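 Read-out: reporter mRNA by RT-PCR plus capillary electrophoresis with fluorescence detection. Human HepG2 liver cells carried transfected multi-reporter cis-element constructs, dosed 24 h. Gain or loss of signal fitted bidirectionally against DMSO control.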

[15] = target: Bile acid receptor (Homo sapiens) (UniProt Q96RI1); test: ATG_FXR_TRANS: Attagene TRANS-FACTORIAL HepG2 Assay for Farnesoid X Receptor (FXR) (AID 2282979; active = hit-call score of the fitted dose curve at least 0.9, where 1 is the maximum;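 note: hits raise reporter mRNA above DMSO so AC50 marks FXR activation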); details: HepG2 Attagene TRANS FXR-GAL4 reporter transcription
Procedure, shortened: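 Read-out: fluorescent reporter transcripts quantified by capillary electrophoresis after RT-PCR of total RNA. Source cells were HepG2 transiently carrying chimeric NR-GAL4 plus GAL4-UAS reporter units, dosed 24 h. Activity fitted upward relative to DMSO baseline.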

[16] = BSK_3C_TissueFactor: BioMAP Diversity Plus: 3C Assay for Tissue Factor Biomarker Activity (AID 2282997); details: BioMAP 3C HUVEC, tissue factor biomarker readout; actives raise or lower the signal
Procedure, shortened: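 HUVEC, 3C system, 24 h post-dose; Tissue Factor by ELISA; bidirectional fit vs DMSO baseline.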

[17] = BSK_3C_uPAR: BioMAP Diversity Plus: 3C Assay for Urokinase-type plasminogen activator receptor (uPAR) Biomarker Activity (AID 2282998); details: BioMAP 3C HUVEC, uPAR biomarker ELISA; actives raise or lower the signal
Procedure, shortened: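 Readout: ELISA for surface uPAR. System: human umbilical vein endothelial primary cells, 24 h after chemical exposure. Analysis: bidirectional fit, DMSO baseline.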

[18] = BSK_3C_VCAM1: BioMAP Diversity Plus: 3C Assay for Vascular cell adhesion molecule 1 (VCAM1) Biomarker Activity (AID 2282999); details: BioMAP 3C HUVEC, VCAM1 ELISA, cytokine-stimulated; actives raise or lower the signal
Procedure, shortened: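 Vascular primary endothelium (human umbilical vein) was exposed to chemicals and assayed 24 h later. VCAM-1 levels came from ELISA, with DMSO serving as baseline for bidirectional fitting.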

[19] = target: Hepatocyte nuclear factor 4-alpha (Homo sapiens) (UniProt P41235); test: ATG_HNF4a_TRANS: Attagene TRANS-FACTORIAL HepG2 Assay for human Hepatocyte Nuclear Factor 4 alpha (HNF4a) (AID 2282982; active = hit-call score of the fitted dose curve at least 0.9, where 1 is the maximum); details: HepG2 HNF4a transactivation reporter, mRNA readout
Procedure, shortened: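 In this trans-factorial format, a chimeric HNF4a-GAL4 fusion drives a GAL4-UAS reporter in transfected HepG2 liver cells. After 24 h treatment, reporter mRNA induction is measured by RT-PCR with capillary electrophoresis, relative to DMSO.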

Measured: outcome

Sequence of Oxysterols receptor LXR-beta (Homo sapiens) (P55055 whole entry, looked up, the tested form may be a part): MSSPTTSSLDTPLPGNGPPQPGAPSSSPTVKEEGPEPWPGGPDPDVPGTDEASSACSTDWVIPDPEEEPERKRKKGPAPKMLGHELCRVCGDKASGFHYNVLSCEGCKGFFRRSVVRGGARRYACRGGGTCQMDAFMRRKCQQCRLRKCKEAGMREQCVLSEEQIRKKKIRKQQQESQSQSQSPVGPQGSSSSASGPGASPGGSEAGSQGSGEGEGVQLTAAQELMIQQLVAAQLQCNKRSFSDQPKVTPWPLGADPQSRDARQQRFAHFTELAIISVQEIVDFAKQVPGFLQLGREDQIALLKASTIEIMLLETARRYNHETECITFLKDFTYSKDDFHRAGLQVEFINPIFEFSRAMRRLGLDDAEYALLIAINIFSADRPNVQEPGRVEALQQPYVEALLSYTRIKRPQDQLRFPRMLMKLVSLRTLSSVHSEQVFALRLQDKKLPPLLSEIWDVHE
Sequence of Glucocorticoid receptor (Homo sapiens) (P04150 whole entry, looked up, the tested form may be a part): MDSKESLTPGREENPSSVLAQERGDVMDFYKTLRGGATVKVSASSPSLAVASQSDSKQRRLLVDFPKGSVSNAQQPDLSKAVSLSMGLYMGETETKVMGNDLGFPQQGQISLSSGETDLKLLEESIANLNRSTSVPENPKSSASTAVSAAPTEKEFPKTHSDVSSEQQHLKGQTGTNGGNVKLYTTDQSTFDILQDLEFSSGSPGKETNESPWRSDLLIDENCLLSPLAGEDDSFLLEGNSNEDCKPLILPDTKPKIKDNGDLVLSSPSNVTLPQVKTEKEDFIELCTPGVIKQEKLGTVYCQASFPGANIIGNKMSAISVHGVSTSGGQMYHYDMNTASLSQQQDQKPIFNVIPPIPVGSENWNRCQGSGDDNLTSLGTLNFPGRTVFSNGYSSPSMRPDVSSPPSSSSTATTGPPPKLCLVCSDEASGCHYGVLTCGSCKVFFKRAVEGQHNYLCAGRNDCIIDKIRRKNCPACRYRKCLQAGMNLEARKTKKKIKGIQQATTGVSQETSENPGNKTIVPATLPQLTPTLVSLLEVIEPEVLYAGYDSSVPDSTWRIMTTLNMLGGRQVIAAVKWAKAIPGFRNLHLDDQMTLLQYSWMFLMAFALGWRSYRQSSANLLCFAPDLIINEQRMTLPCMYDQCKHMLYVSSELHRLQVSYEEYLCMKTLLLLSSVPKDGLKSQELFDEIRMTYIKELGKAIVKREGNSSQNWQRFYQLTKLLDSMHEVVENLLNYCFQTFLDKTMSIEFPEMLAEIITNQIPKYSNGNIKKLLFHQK
Sequence of Nuclear respiratory factor 1 (Homo sapiens) (Q16656 whole entry, looked up): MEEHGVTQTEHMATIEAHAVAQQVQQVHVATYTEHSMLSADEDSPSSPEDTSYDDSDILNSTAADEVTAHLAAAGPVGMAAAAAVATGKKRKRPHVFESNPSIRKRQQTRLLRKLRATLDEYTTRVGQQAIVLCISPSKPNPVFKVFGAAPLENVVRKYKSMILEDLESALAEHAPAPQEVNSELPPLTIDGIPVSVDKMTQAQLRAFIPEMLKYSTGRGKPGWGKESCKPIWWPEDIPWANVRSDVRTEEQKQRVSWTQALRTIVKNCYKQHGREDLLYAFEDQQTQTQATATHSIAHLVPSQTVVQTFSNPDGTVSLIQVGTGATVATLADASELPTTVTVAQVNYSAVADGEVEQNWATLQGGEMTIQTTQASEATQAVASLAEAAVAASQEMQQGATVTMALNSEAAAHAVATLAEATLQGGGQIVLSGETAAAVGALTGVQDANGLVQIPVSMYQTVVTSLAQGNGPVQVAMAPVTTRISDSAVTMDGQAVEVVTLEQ
Sequence of Cellular tumor antigen p53 (Homo sapiens) (P04637 whole entry, looked up): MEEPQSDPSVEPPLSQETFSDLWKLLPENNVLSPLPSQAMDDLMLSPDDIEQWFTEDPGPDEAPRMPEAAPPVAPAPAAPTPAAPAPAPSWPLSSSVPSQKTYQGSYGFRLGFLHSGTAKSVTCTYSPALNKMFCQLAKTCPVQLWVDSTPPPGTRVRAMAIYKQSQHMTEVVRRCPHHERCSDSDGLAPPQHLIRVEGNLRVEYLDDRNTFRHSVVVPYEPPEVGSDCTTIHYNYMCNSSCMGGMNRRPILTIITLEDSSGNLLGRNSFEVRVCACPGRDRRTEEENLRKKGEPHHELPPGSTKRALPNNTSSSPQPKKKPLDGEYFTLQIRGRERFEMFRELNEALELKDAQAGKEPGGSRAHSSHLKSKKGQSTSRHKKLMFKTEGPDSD
Sequence of Myc proto-oncogene protein (Homo sapiens) (P01106 whole entry, looked up): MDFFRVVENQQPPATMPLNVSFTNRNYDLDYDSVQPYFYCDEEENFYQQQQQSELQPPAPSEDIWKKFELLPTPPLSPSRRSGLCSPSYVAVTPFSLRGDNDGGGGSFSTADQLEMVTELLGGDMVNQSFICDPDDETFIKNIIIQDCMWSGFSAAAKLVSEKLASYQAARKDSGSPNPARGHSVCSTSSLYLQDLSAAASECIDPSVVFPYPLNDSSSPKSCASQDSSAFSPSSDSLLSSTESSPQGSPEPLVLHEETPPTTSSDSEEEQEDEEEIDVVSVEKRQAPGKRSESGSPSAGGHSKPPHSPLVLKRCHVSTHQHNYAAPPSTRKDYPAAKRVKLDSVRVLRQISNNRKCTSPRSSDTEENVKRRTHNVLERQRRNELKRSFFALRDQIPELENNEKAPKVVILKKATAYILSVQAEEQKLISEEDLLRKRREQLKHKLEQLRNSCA
Sequence of Transcriptional activator Myb (Homo sapiens) (P10242 whole entry, looked up): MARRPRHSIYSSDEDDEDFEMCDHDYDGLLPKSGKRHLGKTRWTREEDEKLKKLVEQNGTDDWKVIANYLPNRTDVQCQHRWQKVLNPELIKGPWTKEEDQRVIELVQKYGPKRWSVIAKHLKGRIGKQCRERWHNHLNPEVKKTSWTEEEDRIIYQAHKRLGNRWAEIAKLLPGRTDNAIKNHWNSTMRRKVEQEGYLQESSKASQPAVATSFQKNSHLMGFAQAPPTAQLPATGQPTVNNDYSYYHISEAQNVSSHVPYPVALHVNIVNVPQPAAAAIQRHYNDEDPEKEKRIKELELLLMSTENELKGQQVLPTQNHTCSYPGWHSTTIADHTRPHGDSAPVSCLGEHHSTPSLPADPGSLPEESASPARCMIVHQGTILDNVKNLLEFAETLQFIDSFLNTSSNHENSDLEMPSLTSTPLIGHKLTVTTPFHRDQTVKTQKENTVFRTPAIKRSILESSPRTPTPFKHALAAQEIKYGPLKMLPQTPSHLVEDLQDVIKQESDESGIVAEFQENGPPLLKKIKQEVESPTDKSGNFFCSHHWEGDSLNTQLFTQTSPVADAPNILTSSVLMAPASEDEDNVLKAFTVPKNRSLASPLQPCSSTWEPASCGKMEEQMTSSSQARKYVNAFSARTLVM
Sequence of Estrogen-related receptor gamma (Homo sapiens) (P62508 whole entry, looked up, the tested form may be a part): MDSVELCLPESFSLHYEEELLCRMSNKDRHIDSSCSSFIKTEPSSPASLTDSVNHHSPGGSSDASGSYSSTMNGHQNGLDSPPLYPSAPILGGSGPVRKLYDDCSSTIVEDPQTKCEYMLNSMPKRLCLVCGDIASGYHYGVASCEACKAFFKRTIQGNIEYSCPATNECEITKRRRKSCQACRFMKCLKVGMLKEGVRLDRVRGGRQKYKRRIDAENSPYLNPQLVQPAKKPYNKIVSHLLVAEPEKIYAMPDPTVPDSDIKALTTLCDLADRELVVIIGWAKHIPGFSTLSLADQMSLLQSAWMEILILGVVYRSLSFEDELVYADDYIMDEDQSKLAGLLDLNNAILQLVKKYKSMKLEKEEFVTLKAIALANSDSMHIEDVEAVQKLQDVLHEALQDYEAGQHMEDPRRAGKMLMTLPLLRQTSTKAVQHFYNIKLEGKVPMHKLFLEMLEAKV
Sequence of Hepatocyte nuclear factor 4-alpha (Homo sapiens) (P41235 whole entry, looked up, the tested form may be a part): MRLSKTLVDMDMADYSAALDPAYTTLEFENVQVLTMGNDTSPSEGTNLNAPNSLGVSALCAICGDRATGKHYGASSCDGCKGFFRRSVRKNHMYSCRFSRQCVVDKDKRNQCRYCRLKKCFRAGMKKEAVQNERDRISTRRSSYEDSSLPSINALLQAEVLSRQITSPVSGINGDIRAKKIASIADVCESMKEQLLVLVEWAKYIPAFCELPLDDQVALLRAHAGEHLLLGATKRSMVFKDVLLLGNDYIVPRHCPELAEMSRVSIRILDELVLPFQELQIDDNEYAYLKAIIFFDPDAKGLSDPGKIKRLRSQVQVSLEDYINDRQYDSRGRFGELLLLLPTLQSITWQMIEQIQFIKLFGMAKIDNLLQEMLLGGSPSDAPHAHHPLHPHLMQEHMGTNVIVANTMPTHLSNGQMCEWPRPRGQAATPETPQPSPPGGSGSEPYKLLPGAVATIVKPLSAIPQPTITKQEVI
Sequence of Nuclear receptor subfamily 4 group A member 2 (Homo sapiens) (P43354 whole entry, looked up, the tested form may be a part): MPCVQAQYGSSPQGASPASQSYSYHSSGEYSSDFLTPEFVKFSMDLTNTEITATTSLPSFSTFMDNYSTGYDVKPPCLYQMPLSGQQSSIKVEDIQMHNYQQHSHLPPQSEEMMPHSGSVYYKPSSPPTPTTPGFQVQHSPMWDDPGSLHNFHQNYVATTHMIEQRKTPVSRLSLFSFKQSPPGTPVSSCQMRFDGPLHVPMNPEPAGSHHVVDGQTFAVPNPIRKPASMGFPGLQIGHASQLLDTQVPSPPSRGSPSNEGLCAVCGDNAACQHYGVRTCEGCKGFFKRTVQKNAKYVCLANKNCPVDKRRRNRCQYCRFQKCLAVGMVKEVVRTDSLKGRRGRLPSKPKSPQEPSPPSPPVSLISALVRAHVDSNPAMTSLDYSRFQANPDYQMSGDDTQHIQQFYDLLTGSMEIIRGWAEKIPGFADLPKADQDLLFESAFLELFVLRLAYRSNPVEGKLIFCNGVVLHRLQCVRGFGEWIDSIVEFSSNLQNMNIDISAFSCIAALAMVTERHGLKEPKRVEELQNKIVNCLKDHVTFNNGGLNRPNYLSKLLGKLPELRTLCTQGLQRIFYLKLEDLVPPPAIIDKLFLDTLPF

CC(C)(c1ccccc1)c1ccc(Nc2ccc(C(C)(C)c3ccccc3)cc2)cc1
not listed: [15] | [16] | [17] | [18] | [19]
inactive: all other assays above

CCCCCCOC(=O)CCCCC(=O)OCCCCCC
not listed: [2] | [3] | [6] | [19]
inactive: all other assays above

c1ccc2cnccc2c1
not listed: [3] | [6] | [15] | [16] | [17] | [18]
inactive: all other assays above

C=C(C)OC(C)=O
not listed: [15] | [16] | [17] | [18]
inactive: all other assays above
